The values that follow come from PubChem BioAssay (NCATS).

Values joined by “and” are separate entries in the source; they are usually repeats but may differ in a detail not shown here. Equal entries are not always repeated. Results filed as inconclusive are left out. A number with no mark means an inactive call. The call rests on the fitted dose curve; in most records, active means well fitted activation curve with a large enough effect in the signal ratio (not every such curve was filed as active); inconclusive means small, poorly fitted or top-dose-only effect, or a change in a side signal; inactive means flat fitted curve, though single readings scatter; the % refers to the signal ratio.

The nature of this assay: qHTS assay for small molecule activators of the p53 signaling pathway (AID 651743). Further: series mostly up to about 92 µM; % of control where 0% means no effect. Conditions: HCT-116 p53RE-bla, beta-lactamase FRET ratio, 16 h; hits give high values. The text has this: National Center for Advancing Translational Sciences [NCATS] NIH Chemical Genomics Center [NCGC] U.S. Environmental Protection Agency [EPA] National Institutes of Environmental Health Sciences [NIEHS] National Toxicology Program [NTP] Assay Overview: p53, a tumor suppressor protein, is activated following cellular insult, including DNA damage and other cellular stresses. The activation of p53 regulates cell fate by inducing DNA repair, cell cycle arrest, apoptosis, or cellular senescence. The activation of p53, therefore, is a good indicator of DNA damage and other cellular stresses. The CellSensor p53RE-bla HCT-116 cell line (Invitrogen) contains a stably integrated beta-lactamase reporter gene under control of the p53 response elements. The activation of the report gene under culture conditions can be detected by fluorescence intensity. This cell line can be used to screen chemicals in a 1536-well plate format and to identify agonists that activate p53 signaling pathway.
Assay Protocol Summary: The p53RE-bla cells were dispensed at 4,000 cells/5 ul/well in 1536-well black wall/clear bottom plates using a Multidrop dispenser. After the assay plates were incubated at a 37 C/5% CO2 incubator for 5 hours, 23 nL of compounds dissolved in DMSO, positive controls or DMSO only was transferred to the assay plate by a pin tool. The plates were incubated at 37 C for 16 hours. After 1 uL of LiveBLAzer B/G FRET substrate was added using a Flying Reagent Dispenser, the plates were incubated at room temperature for 2 hours, and fluorescence intensity was measured by an Envision plate reader.
On the technique in general: Quantitative high-throughput screening tests each substance at several concentrations.
Consider `Cc1cccc2cccnc12`, for which the activation was -4.27%.
`O=C(O)CNC(=O)c1ccc(CO)o1`: the activation is -3.47%.
As to `CCCCCCCCN`, the activation was -1.65%.
As for `O=C(O)CN(CC(=O)O)CC(=O)O`, the activation was -2.4% and 1.34% and -0.523%.
`CCCOCC(C)OCC(C)O` (stereo not given): the activation was -5.61%.
Consider `NC(=S)NNC(N)=S`, for which the activation is 1.05% and -1.18%.
Turning to `Nc1cccc(S(=O)(=O)O)c1`, the activation is -1.01%.
The value for `Cc1ccc2cccnc2c1` was -4.94%; that for `NC(N)=S` was -1.07%; that for `Cc1ccc(Cl)cc1N` was 0.545%.
Turning to `CC(C)Cc1nccs1`, the activation is 0.156%.
The result for `C1CCOC1` reads 1.06%; that for `CC(=O)c1cccc([N+](=O)[O-])c1`, -3.72%.
In the case of `NS(=O)(=O)O`, the activation is -0.9%.
For `CCCCOCCOCCSC#N`, the activation is -1.56%.
Consider `CC(=O)OCCC(C)C`, for which the activation was -1.24%.
The value for `CCCCC/C=C/C=C/C=O` was -11.3%; that for `[O-]/[N+](=N\O)c1ccccc1` was -2.28%; that for `COc1cccc(N)c1` was -3.72%.
The result for `Clc1ccc(Cl)c(Cl)c1Cl` reads -4.49% and 4.59%.
The result for `CCOCC(=O)O` reads -3.4%; that for `CC(O)COC(C)(C)C` (stereo not given), -6.33%.
On to `Cc1nc2ccc(Cl)cc2[nH]1`, for which the activation is -1.34%.
The result for `CC(=O)OC(C)=O` reads 1.52%; that for `CSCCC=O`, -3.46%; that for `Nc1cccc2c(=O)[nH][nH]c(=O)c12`, -2.14%.
Consider `ICCc1ccccc1`, for which the activation was -3.45%.
For `CCCCCCCCC/C=C/CC1CC(=O)OC1=O` (stereo not given), the activation is 3.69%.
The value for `CN(C)CCCNCCCN` was -2.59%.
The value for `Cc1ccc2ccccc2c1[N+](=O)[O-]` was 0.53%; that for `O=[N+]([O-])c1cccc(C(F)(F)F)c1` was 2.87%.
On to `BrC/C=C/CBr`, for which the activation was 0.265%.
In the case of `Cc1cccc2ccccc12`, the activation is -1.93%.
Consider `Cc1ccccc1C=O`, for which the activation is 3.12%.
The result for `C(=C/c1ccccc1)/c1ccccc1` reads -2.17%; that for `Cc1ccc(C(C)(C)C)cc1`, -7.08%.
For `CC(C)c1ccccc1`, the activation was 0.723%.
The value for `C=C(C)C(N)=O` was -2.66%.
For `Cc1cscn1`, the activation is -1.86%.
For `ClCCl`, the activation was -4.34%.
